An excerpt weighted towards active compounds, which were near 3.6% of everything screened.
LGR2 antag: blocks bursicon-induced cAMP signaling via Drosophila LGR2. hit rate 0.35% among 380,000. inhibition, % at 9.99 µM. HEK293 LGR2, CRE-luciferase, bursicon-stimulated, 4 h;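 active = drop in luminescence signal, shown as inhibition above about 50% in the replicate tests, limit read from the data, passing the limit was not always enough; inconclusive = probably only some replicates passing the limit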;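 note: agonist challenge used bursicon conditioned medium at about half maximal strength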
TROY NFkB inh: inhibitors of TROY-dependent NF-kB signaling. Q293 LMP1-TROYcd NF-kB luciferase reporter, 4 h. inhibition, % at 10 µM. hit rate 0.98% among 360,000. AID 1347056;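 active = compounds whose plate-normalised and pattern-corrected inhibition of the luciferase reporter signal at the single screening dose is 50% or more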
HSF1 inhib: HSF1 inhibition. activity change, negative = inhibition, % at 7.5 µM (by protocol). hit rate 0.77% among 300,000. NIH3T3-HGL HSE-luciferase, MG132-induced, luminescence 8 h; stronger effect = lower value. AID 2098;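 active = more than half of replicate wells show activity change below -50%, luminescence cut by over half; inconclusive = some wells, but at most half, below -50%; inactive = no replicate well below -50%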;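 note: luciferase reports HSF-1 transcriptional activity via heat shock element; 0% = median of DMSO wells and -100% = zero luminescence signal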
TWEAK Fn14 block: inhibitors of TWEAK-Fn14 interaction signaling; TWEAK-stimulated Fn14 reporter cells, luciferase luminescence, 8 h; inhibition, % at 10 µM; hit rate 2% among 360,000; AID 1159606; in the data active = inhibition above about 50%
HSF1 activator: increases HSF-1 driven luciferase reporter signal; AID 504408; activation, % at 9 µM; NIH3T3-HGL HSF-1 luciferase reporter, MG132, 8 h; 100% = twice DMSO control signal; hit rate 1.7% among 300,000;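 active = mean replicate activation of at least 50% with a set share of replicates each reaching 50%; inconclusive = only one of those two conditions met; inactive = mean below 50% and too few replicates reaching it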;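 note: 0% = median of the neutral control wells and 100% = twice that signal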
EBV LMP1 NFkB: Epstein-Barr LMP1 NF-kappaB reporter inhibition | LMP1-induced NF-kappaB luciferase reporter cells, luminescence | AID 504558 | hit rate 0.69% among 350,000 | inhibition, % at 12.5 µM; in the data active = inhibition above about 41%; inconclusive = no clear call, values can overlap the other calls;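 note: 0% = neutral control wells and 100% = reference inhibitor control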
An asterisk follows results filed as active.

COc1cc(C(=O)c2c(C)c(CCC#N)n3ccccc23)cc(OC)c1OC was read as LGR2 antag 16.2, TROY NFkB inh 5.3, HSF1 inhib 1.9, TWEAK Fn14 block 0.1, HSF1 activator 10.8 and EBV LMP1 NFkB -2.4.
`COc1cnn(-c2ccccc2)c(=O)c1N(C)C` gave TROY NFkB inh 54.1*, HSF1 inhib -1.5, TWEAK Fn14 block 32.1, HSF1 activator -1.5 and EBV LMP1 NFkB -2.8.
For Oc1c(Br)cc(Br)cc1C=Nc1ccc2c(c1)OCCO2 the results were LGR2 antag 21.0, TROY NFkB inh 67.3*, HSF1 inhib -79.3*, TWEAK Fn14 block 65.1*, HSF1 activator -79.6 and EBV LMP1 NFkB 5.2.
Screening CO[C@H]1CN(C)C(=O)c2ccc(NC(=O)C3CCOCC3)cc2OC[C@H](C)N(C(=O)c2ccccc2)C[C@H]1C returned LGR2 antag 10.6.
`c1ccc(-c2nnc(SCc3ccncc3)o2)cc1` gave LGR2 antag -19.8, TROY NFkB inh -46.8, TWEAK Fn14 block -44.8 and EBV LMP1 NFkB -5.2.
`COc1cccc(/C=N/NC(=O)c2cc3cc([N+](=O)[O-])ccc3s2)c1O` gave LGR2 antag 24.0, TROY NFkB inh 16.8, HSF1 inhib -34.9, TWEAK Fn14 block -6.3, HSF1 activator -40.6 and EBV LMP1 NFkB 64.0*.
Screening O=S(=O)(N[C@H]1CC[C@H](CCn2cc(C3CC3)nn2)O[C@@H]1CO)c1ccc(F)cc1 returned LGR2 antag 1.9.
For CCC(Sc1ncnc2c1nnn2-c1ccc(F)cc1)C(=O)OC (stereo unspecified) the results were LGR2 antag -4.1, TROY NFkB inh 0.0, HSF1 inhib 113.4, TWEAK Fn14 block 28.8, HSF1 activator 102.8* and EBV LMP1 NFkB 2.3.
Screening CCOC(=O)N1CCN(C(=O)c2ccc3c(c2)sc2nc(-c4ccccc4)cn23)CC1 returned TROY NFkB inh 58.6*, HSF1 inhib -18.1, TWEAK Fn14 block 29.4, HSF1 activator -31.3 and EBV LMP1 NFkB -28.0.
For Cc1ccc(C2=NN(C(=O)CN3CCN(C4CCS(=O)(=O)C4)CC3)C(c3ccco3)C2)cc1 (stereo unspecified) the results were LGR2 antag -33.5, TROY NFkB inh 65.7*, TWEAK Fn14 block 70.8* and EBV LMP1 NFkB 35.2.
For CCNC(=O)C[C@H]1CC[C@H]2[C@@H](COc3ccc(NC(=O)NC(C)C)cc3C(=O)N2C)O1 the results were LGR2 antag -7.4.
For CCOC(=O)/C=C/C(=O)Nc1nccs1 the results were LGR2 antag 11.0, TROY NFkB inh -3.7, HSF1 inhib 33.1, TWEAK Fn14 block 35.5, HSF1 activator 53.2* and EBV LMP1 NFkB 5.9.
For C[C@H](CO)N1C[C@H](C)[C@H](CN(C)S(=O)(=O)c2ccc(F)cc2)Oc2ccc(NS(=O)(=O)c3cccs3)cc2CC1=O the results were LGR2 antag -11.1.
O=C(OC(c1ccccc1)c1nccc2ccccc12)c1cccc([N+](=O)[O-])c1 (stereo unspecified) was read as LGR2 antag -47.9, TROY NFkB inh 20.6, HSF1 inhib -11.7, TWEAK Fn14 block -11.9, HSF1 activator -29.3 and EBV LMP1 NFkB -14.2.
`CC1(C)CC(NC(=O)C2CCN(S(=O)(=O)c3ccccc3C(F)(F)F)CC2)CC(C)(C)N1` gave LGR2 antag -3.3, TROY NFkB inh 10.5, HSF1 inhib -4.5, TWEAK Fn14 block 10.6, HSF1 activator -12.7 and EBV LMP1 NFkB 2.7.
Screening CC(C)Cn1nc(NC(=O)c2cccs2)c2cc3ccccc3nc21 returned TROY NFkB inh 8.7, HSF1 inhib -8.1, TWEAK Fn14 block -14.0, HSF1 activator -11.5 and EBV LMP1 NFkB 9.2.
For COc1ccc(-c2cn[nH]c2-c2ccc(OCC(=O)NN)cc2O)cc1 the results were LGR2 antag 6.6, TROY NFkB inh 42.0, HSF1 inhib 4.7, TWEAK Fn14 block 53.8*, HSF1 activator -10.7 and EBV LMP1 NFkB 10.2.
Nc1c(-c2ccc(Cl)cc2)cnc2c(-c3ccc(F)cc3)cnn12 was read as LGR2 antag -121.4, TROY NFkB inh 36.7, HSF1 inhib 4.3, TWEAK Fn14 block -16.3, HSF1 activator 6.5 and EBV LMP1 NFkB -63.6.
`C1CCC(Nc2nnnn2C2CCCCC2)CC1` gave LGR2 antag 2.8, TROY NFkB inh -18.9, HSF1 inhib -59.0*, TWEAK Fn14 block 5.7, HSF1 activator -65.2 and EBV LMP1 NFkB -6.5.
For Cc1cc2[nH]c3c(c[n+](C)c4ccccc34)c2cc1C the results were LGR2 antag 100.3*, TROY NFkB inh 25.9, HSF1 inhib 3.4, TWEAK Fn14 block -149.4, HSF1 activator 21.2 and EBV LMP1 NFkB -18.1.
O=C(OCc1nc2ccccc2s1)[C@@H]1CCCN1S(=O)(=O)c1ccccc1F was read as TROY NFkB inh 29.3, HSF1 inhib -2.0, TWEAK Fn14 block -5.6, HSF1 activator 24.3 and EBV LMP1 NFkB 76.8*.
COc1ccc(NC(=O)COc2ccccc2C(N)=O)cc1S(=O)(=O)N1CCCCC1 was read as LGR2 antag 14.9, TROY NFkB inh -10.0, TWEAK Fn14 block -2.2 and EBV LMP1 NFkB -2.2.
O=[N+]([O-])c1ccc(-c2c(O)c3ccccc3c3nc4ccccc4nc23)cc1 was read as LGR2 antag 0.5, TROY NFkB inh 54.0*, HSF1 inhib -0.2, TWEAK Fn14 block 22.2, HSF1 activator 33.2 and EBV LMP1 NFkB 8.9.
Screening Cc1csc(N/N=C/c2ccccn2)n1 returned LGR2 antag 68.8*, TROY NFkB inh -4.1, HSF1 inhib -9.7, TWEAK Fn14 block 72.2*, HSF1 activator 3.0 and EBV LMP1 NFkB inconclusive.
For C[C@H]1CN([C@@H](C)CO)C(=O)c2cc(NC(=O)Nc3ccc(C(F)(F)F)cc3)ccc2O[C@H]1CN(C)Cc1ccc(Cl)c(Cl)c1 the results were LGR2 antag -5.7.
COc1ccc(O)c(C2=Nc3ccccc3N=C(c3cccs3)C2)c1 was read as LGR2 antag 7.9, TROY NFkB inh -26.7, HSF1 inhib -63.0*, TWEAK Fn14 block 2.9, HSF1 activator -72.2 and EBV LMP1 NFkB 10.2.
`C/C=C(/C(=C/C)c1ccc(O)cc1)c1ccc(O)cc1` gave LGR2 antag 1.3, TROY NFkB inh 25.7, HSF1 inhib 18.5, TWEAK Fn14 block 14.3, HSF1 activator 15.4 and EBV LMP1 NFkB -1.6.
Screening Cc1noc(C)c1S(=O)(=O)Nc1ccc2c(c1)CC(=O)N([C@@H](C)CO)C[C@H](C)[C@@H](CN(C)S(=O)(=O)c1cccs1)O2 returned LGR2 antag 9.3.
For O=c1[nH]c(=S)[nH]c2c1C(c1ccc(Br)cc1)c1c([nH]c(=S)[nH]c1=O)O2 the results were LGR2 antag 13.1, TROY NFkB inh 3.5, HSF1 inhib 2.7, TWEAK Fn14 block 76.7*, HSF1 activator -8.3 and EBV LMP1 NFkB -1.4.
c1ccc2nc(-c3nc4ccccc4o3)ccc2c1 was read as LGR2 antag 85.3*, TROY NFkB inh 58.3*, HSF1 inhib -14.2, TWEAK Fn14 block 93.6*, HSF1 activator -20.2 and EBV LMP1 NFkB 4.9.
CC(NC(=S)N1CCN(c2ccccc2)CC1)c1ccccc1 (stereo unspecified) was read as LGR2 antag inconclusive, TROY NFkB inh 7.9, HSF1 inhib 0.7, TWEAK Fn14 block 64.8*, HSF1 activator -22.1 and EBV LMP1 NFkB -6.0.
For CC(=O)O[C@]1(C(C)=O)CC[C@H]2[C@@H]3C=C(C)C4=CC(=O)CC[C@@H]4[C@H]3CC[C@@]21C the results were LGR2 antag -11.4, TROY NFkB inh -2.1, TWEAK Fn14 block -10.9 and EBV LMP1 NFkB 52.1*.

Bioassay records: PubChem BioAssay, several laboratories
